According to PubChem BioAssay AID1851 (National Center for Advancing Translational Sciences (NCATS), 2009):
Values joined by “and” are separate entries in the source; they are usually repeats but may differ in a detail not shown here. Equal entries are not always repeated. Out of some 16,000 compounds screened, about 5,800 (36%) were called active. Not shown: some 23% with an inconclusive outcome. Calls follow the shape of the dose curve; as a rule, active = well fitted curve in the direction sought with a large enough effect; inconclusive = small, poorly fitted or top-dose-only effect, or effect the other way; inactive = no such curve, though single readings can be large or run the other way. This is one part of the list. Some compounds were tested as several samples or in several runs, with calls that do not always agree.

Target: Cytochrome P450 2C19 (Homo sapiens) (UniProt P33261)
Sequence (P33261 whole entry, looked up): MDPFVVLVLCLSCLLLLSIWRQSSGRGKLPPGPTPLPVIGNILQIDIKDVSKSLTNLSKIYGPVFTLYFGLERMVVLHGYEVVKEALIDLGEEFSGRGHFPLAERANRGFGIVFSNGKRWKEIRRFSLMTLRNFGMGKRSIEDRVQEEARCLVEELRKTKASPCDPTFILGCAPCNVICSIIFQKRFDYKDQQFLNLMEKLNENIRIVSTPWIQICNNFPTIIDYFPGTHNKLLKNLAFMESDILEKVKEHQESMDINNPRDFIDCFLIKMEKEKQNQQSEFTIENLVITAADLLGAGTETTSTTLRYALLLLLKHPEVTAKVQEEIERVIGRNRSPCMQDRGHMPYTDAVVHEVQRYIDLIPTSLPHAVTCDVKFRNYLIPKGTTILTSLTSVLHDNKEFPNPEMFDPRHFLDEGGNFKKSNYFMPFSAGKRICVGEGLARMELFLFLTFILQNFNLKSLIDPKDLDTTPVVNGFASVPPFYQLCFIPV
Experiment: Cytochrome panel assay with activity outcomes
Details: recombinant CYP, pro-luciferin dealkylation, luminescence, p450-cyp2c19; series mostly up to 57.1 µM
% is scaled to controls: 0 for no effect and ±100 for the full control effect.

Compound	AC50	activity, negative = inhibition
CCOC(=O)Cc1csc(NC(=O)c2c(-c3c(Cl)cccc3Cl)noc2C)n1	3.55 µM (active)	–
O=C1Nc2ccc([N+](=O)[O-])cc2C1(O)N1CCCCCC1 (stereo unspecified)	10 µM (active)	–
CC(C)(C)NC(=O)CSC(=Nc1ccc(F)cc1)NC#N	2.82 µM (active)	–
NC(N)=N/N=C(\c1ccc(Cl)cc1)C1CC1	–	-27.1% [at 11.4 µM] (inactive)
Cc1nnc(SCC(=O)N2CC(=O)Nc3ccccc32)n1Cc1ccccc1	inactive	–
O=C1C2C3C=CC(C3)C2C(=O)N1c1ncn[nH]1 (stereo unspecified)	inactive	–
O=S(=O)(c1ccccc1)N1CCC[C@@]2(CCN(c3ccccc3)C2)C1	0.316 µM (active)	–
COc1ccccc1CNC(=O)C/C(C)=N/NC(=O)Cc1ccccc1	inactive	–
Nc1ccn([C@@H]2CC[C@H](CO)O2)c(=O)n1	inactive	–
c1ccc(-c2nnc(SCCC3OCCCO3)o2)cc1	5.01 µM (active)	–
O=C(NCCc1ccc(Cl)cc1)C1CCN(S(=O)(=O)N2CCC3(CC2)OCCO3)CC1	4.47 µM (active)	–
CCCCNC(=O)NS(=O)(=O)c1ccc(C)cc1	inactive	–
COC(=O)[C@@]1(Cc2ccc(F)cc2)[C@H]2c3cc(C(=O)N4CCCC4)n(Cc4ccc(OC(F)(F)F)cc4)c3C[C@H]2CN1C(=O)c1ccccc1	inactive	–
CCNC(=O)COC(=O)c1cc(=O)[nH]c2ccccc12	inactive	–
C[C@@H](CN1CCC(Cc2ccccc2)CC1)[C@@H](O)c1ccc(O)cc1	inactive	–
COc1cc2c(CCNC(C)=O)c[nH]c2cc1Cl	5.01 µM (active)	–
COc1ccc(S(=O)(=O)N2CCCN(CC(=O)Nc3ccc(OC)c(Cl)c3)CC2)cc1	0.0631 µM (active)	–
CCOC(=O)CC(NC(=O)c1ccco1)c1ccc(OC)cc1 (stereo unspecified)	14.1 µM (active)	–
CO[C@]1(NC(=O)C2SC(=C(C(N)=O)C(=O)O)S2)C(=O)N2C(C(=O)O)=C(CSc3nnnn3C)CS[C@H]21 (stereo partly specified)	inactive	–
CC(=O)N1CCC2(CCN(Cc3nccs3)CC2)CC1	inactive	–
CN(C)C(=O)N1CCCC(C(=O)NCCc2ccccc2)C1 (stereo unspecified)	inactive	–
CC(=O)NCCc1c(Cc2ccccc2)[nH]c2ccccc12	25.1 µM (active)	–
CCCCc1cc2ccccc2c(OCCN(C)C)n1	inactive	–
CN(c1ccc(C(=O)NCc2ccccn2)cc1)S(C)(=O)=O	inactive	–

Compound	AC50	activity, negative = inhibition
CCn1c(=O)[nH]c2cc(Cl)c(Cl)cc21	inactive	–
CC(C)=CCC/C(C)=C/CC/C(C)=C/CSc1ccccc1C(=O)O	inactive	–
O=C(C1CCN(S(=O)(=O)c2cccc3nsnc23)CC1)N1CCN(c2ccccc2F)CC1	22.4 µM (active)	–
CN(C)c1ncc2nc(-c3cccs3)c(=O)n(C[C@H]3CCCO3)c2n1	inactive	–
O=C(/C=C/c1cccnc1)c1ccc(NC(=O)c2cccc(Br)c2)cc1	2.51 µM (active)	–
CCC(=O)NC(Nc1sc2c(c1C(=O)OC)CCCC2)(C(F)(F)F)C(F)(F)F	3.98 µM (active)	–
O=C(COC(=O)c1cccnc1)c1ccc(Cl)c(Cl)c1	2.24 µM (active)	–
COc1cc(OC)c(NC(=S)Nc2cccc(C(C)=O)c2)cc1Cl	3.16 µM (active)	–
O=C(c1cc(C(F)(F)F)cc(C(F)(F)F)c1)N1CCC2(CC1)CN(c1ccccn1)C2	inactive	–
O=C(O)CN1CCN(Cc2ccccc2)C1=O	6.31 µM (active)	–
COc1cc(-c2nc3ccccn3c2/N=C/c2ccccc2)ccc1O	10 µM (active)	–
COc1ccc(NC(=O)CSc2nc3ccccc3cc2Cc2ccccc2)cc1	0.0282 µM (active)	–
Cc1ccc(SCc2nnc(NC(=O)c3ccccc3)s2)cc1	inactive	–
Nc1nc2c(nc(Br)n2[C@@H]2O[C@H]3COP(=O)(O)O[C@H]3[C@@H]2O)c(=O)[nH]1	inactive	–
O=C(c1cnccn1)N1CCC2(CC1)CN(c1ccccn1)C2	inactive	–
CCn1c(=O)[nH]c2ccccc2c1=O	inactive	–
CN(C)C(=O)c1ccc(-c2cncnc2N2CCNCC2)cc1	inactive	–
CC(=O)NCCC(=O)Nc1sc2c(c1-c1nc3ccccc3[nH]1)CCCC2	14.1 µM (active)	–
COc1cccc(-c2cncnc2Nc2ccc(F)cc2)c1	0.398 µM (active)	–
CCCn1nnc(NC(=O)c2ccc(-c3cccc(Cl)c3)o2)n1	20 µM (active)	–
Cc1ccc2nc(-c3ccccc3)cc(C(=O)NCCCn3ccnc3)c2c1	2 µM (active)	–
COc1ccc(Nc2cc(C(=O)NCCCN3CCN(C)CC3)c3ccccc3n2)cc1	inactive	–
O=C1c2cccc3c(Cl)ccc(c23)C(=O)N1O	inactive	–
COC(=O)[C@H](CCSC)NC(=O)C/C=C\[C@@H](C)CO	–	35.2% [at 11.4 µM] (inactive)

Compound	AC50	activity, negative = inhibition
O=C(NNC(=O)c1ccccc1)C(=O)N1CCCCC1	inactive	–
O=S(=O)(C[C@H](O)C(Cl)(Cl)Cl)NNc1ccccc1	–	-25.2% [at 11.4 µM] (inactive)
CC1CCC(=NNC(=O)Cc2ccccc2)CC1 (stereo unspecified)	25.1 µM (active)	–
NCC(=O)Nc1ccccc1	–	-29.3% [at 11.4 µM] (inactive)
Cc1ccc(Cc2cnc(NC(=O)c3cccs3)s2)cc1	8.91 µM (active)	–
Cc1ccc(-c2csc(N3CCC(NS(=O)(=O)c4ccc5c(c4)OCCO5)CC3)n2)cc1	3.16 µM (active)	–
CC(=C\C(=O)O)/C(=C/c1ccccc1)C(=O)O	inactive	–
CC1CCN(CC[C@H]2CCCN2S(=O)(=O)c2cccc(O)c2)CC1	inactive	–
Cc1ccc(C(=O)/C=C/c2c[nH]c3ccccc23)cc1	3.55 µM (active)	–
CCn1c(C)c(/C=N/Nc2nc3ccccc3s2)c2ccccc21	3.16 µM (active)	–
COc1ccccc1NS(=O)(=O)c1cccc(C(=O)OCC(=O)Nc2cc(C)on2)c1	7.94 µM (active)	–
O=S(=O)(c1ccccc1)N1CN2CN(C1)CN(S(=O)(=O)c1ccccc1)C2	–	-18.2% [at 11.4 µM] (inactive)
C=CCOc1ccccc1OC[C@H](O)CNC(C)C	inactive	–
COc1cccc(-c2cncnc2NCCc2cnc[nH]2)c1	0.01 µM (active)	–
Cn1c(=O)c2c(ncn2C[C@@H](O)CO)n(C)c1=O	inactive	–
NC1CCN(c2cccc(Cl)n2)CC1	inactive	–
Cc1onc(-c2ccccc2)c1C(=O)NCCc1c[nH]c2ccccc12	1.78 µM (active)	–
COc1ccccc1N1CCN(CCCCNS(=O)(=O)c2cccc3c(N(C)C)cccc23)CC1	0.501 µM (active)	–
CCOC(=O)C1=C(COc2ccc(F)cc2Cl)NC(=O)NC1c1cc(C)ccc1C (stereo unspecified)	7.08 µM (active)	–
CC(=O)Oc1ccc2ccccc2c1C(NC(=O)Cc1ccccc1)c1ccc(Cl)cc1 (stereo unspecified)	1.26 µM (active)	–
Cc1ccc2[nH]c(=O)c(NC(N)=S)nc2c1	20 µM (active)	–
CC(=O)N1CCC2(CCN(Cc3ccccc3)CC2)CC1	inactive	–
COC(=O)c1nnn(Cc2ccccc2)c1N	inactive	–
Oc1ccc([C@@H]2CNCCc3c2cc(O)c(O)c3Cl)cc1	inactive	–

Compound	AC50	activity, negative = inhibition
COC(=O)C1=C(C)NC2=C(C(=O)CCC2)C1c1cn(Cc2ccc(Cl)cc2Cl)nc1-c1ccccc1 (stereo unspecified)	2.24 µM (active)	–
Cc1cc(C)nc(SCC(=O)Nc2ccccc2[N+](=O)[O-])n1	7.94 µM (active)	–
COc1cccc([C@H]2Oc3ccc(OC)cc3/C(=N\OC[C@@H](O)[C@@H]3O[C@@H]4OC(C)(C)O[C@@H]4[C@H]3O)[C@@H]2O)c1	–	-33% [at 11.4 µM] (inactive)
CSc1ccc2c(c1)[C@H](N1CCN(C)CC1)Cc1ccccc1S2	inactive and 2.51 µM (active) and 7.94 µM (active)	–
Cc1cc(C)c(NC(=O)C[C@H](CC(=O)O)c2cccc3ccccc23)c(C(=O)N2CCC3(CCCC3)CC2)c1	inactive	–
C=C(C)c1cccc(C(C)(C)NC(=O)Nc2cc(C)ccc2OC)c1	3.98 µM (active)	–
CN(C)c1ccc(-c2nc3n(n2)C(c2cccnc2)C2=C(CC(C)(C)CC2=O)N3)cc1 (stereo unspecified)	14.1 µM (active)	–
Cc1nn(C(=O)c2cccnc2)c(C)c1Sc1ccc(Br)cc1	0.631 µM (active)	–
CC(C)(C)c1onc(OCP(=O)(O)O)c1C[C@@H](N)C(=O)O	inactive	–
COc1ccccc1NC(=O)CN1CCC(C(=O)c2ccc(F)cc2)CC1	5.01 µM (active)	–
CN(C)c1nc(-c2ccccc2C(F)(F)F)nc2ccccc12	inactive	–
CCc1n[nH]c(=S)n1/N=C/c1ccc2c(c1)OCO2	inactive	–
CCCCOc1ccccc1N	14.1 µM (active)	–
CCN(CC)C[C@@H](O)c1ccc2ccc3ccccc3c2c1	–	-3.19% [at 11.4 µM] (inactive)
O=C(Nc1cccc(-c2nc3ncccc3o2)c1)c1sc2cc(Cl)ccc2c1Cl	inactive	–
CCCC[C@@H]1C[C@H]1C(NC(=O)Cc1ccccc1)c1ccc(-c2ccccc2)cc1 (stereo partly specified)	inactive	–
O=C(CCc1ccccc1)NNC(=O)c1ccco1	inactive	–
COc1ccc(-c2noc(N(C)CC(=O)Nc3cccc(C(F)(F)F)c3)n2)cc1	4.47 µM (active)	–
c1ccc2c(c1)oc1c(NCCCn3ccnc3)ncnc12	3.55 µM (active)	–
c1ccc(C2=NN[C@@H]3c4ccccc4-c4ccccc4N3C2)cc1	–	-22.1% [at 11.4 µM] (inactive)
Cc1ccc(C2C(C(=O)c3ccco3)=C(O)C(=O)N2c2nnc(C)s2)cc1 (stereo unspecified)	inactive	–
COC(=O)[C@@]1(Cc2ccc(F)cc2)[C@H]2c3cc(C(=O)N(C)C)n(Cc4ccc(C)o4)c3C[C@H]2CN1C(=O)c1ccccc1	15.8 µM (active)	–
O=C(NCC1CCC(C(=O)O)CC1)OCc1ccccc1 (stereo unspecified)	inactive	–
Cc1ccc(OCC(=O)Nn2cnc3ccccc32)cc1	20 µM (active)	–
